# Assay outcomes from PubChem.
# HSP90 inh = HSP90 refolding inhibition in rabbit reticulocyte lysate | luciferase refolding luminescence, 3 h | inhibition, % at 5.6 µM | 290,000 compounds, 0.91% hits | AID 1789;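 active = inhibition above the screen-wide mean plus 3 SD, computed separately per campaign, cut at about 16% in these data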;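 note: 0% = DMSO wells and 100% = 60 µM geldanamycin wells; inhibitors lower the luminescence because luciferase stays unfolded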
# SENP8 block-1 = inhibitors of human SENP8 protease. Q96LD8. purified SENP8, Z-RLRGG-aminoluciferin cleavage, luminescence. inhibition, % at 10 µM. 330,000 compounds, 1.2% hits. AID 2540; in the data active = inhibition above about 50%
# Platelet DG rel = modulates dense granule release in human platelets; AID 1663; human platelet-rich plasma, SFLLRN dense granule ATP release, luminescence; 300,000 compounds, 0.22% hits; inhibition, %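 (compounds screened at 7.5 µM in platelet-rich plasma)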;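 active = mean replicate score, as percent of positive control, at or above 50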
# SENP7 block = SENP7 protease inhibition; recombinant SENP7, Z-RLRGG-aminoluciferin luminescence, 40 min; 330,000 compounds, 1.5% hits; inhibition, % at 5 µM;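 active = inhibition above about 50% at the single test dose, limit read from the data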;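 note: plate controls were DMSO with enzyme for no effect and no enzyme buffer wells for full effect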
# Target sequence (Q9BQF6 706-1050 limits assumed): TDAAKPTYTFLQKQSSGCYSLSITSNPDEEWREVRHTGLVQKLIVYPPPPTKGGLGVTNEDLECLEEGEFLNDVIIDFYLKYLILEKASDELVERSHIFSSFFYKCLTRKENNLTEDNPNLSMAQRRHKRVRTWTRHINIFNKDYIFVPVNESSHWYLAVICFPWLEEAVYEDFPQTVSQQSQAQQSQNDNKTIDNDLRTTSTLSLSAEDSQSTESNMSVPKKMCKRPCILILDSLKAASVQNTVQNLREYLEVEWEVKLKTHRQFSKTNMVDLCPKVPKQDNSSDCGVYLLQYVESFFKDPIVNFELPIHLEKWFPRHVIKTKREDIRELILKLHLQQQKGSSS
# SENP6 block = SENP6 protease inhibition; inhibition, % at 10 µM; Recombinant SENP6 catalytic domain, aminoluciferin luminescence; 330,000 compounds, 1.8% hits; AID 2599; Q9GZR1;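 active = inhibition above about 50% at the single tested dose, limit read from the data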;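 note: plate controls were DMSO wells with enzyme for no effect and DMSO wells lacking enzyme for full effect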
# SENP8 block-2 = SENP8 (human) protease inhibition | recombinant SENP8, Nedd8 substrate fluorescence | inhibition, % at 20 µM | 360,000 compounds, 0.64% hits | AID 602440; in the data active = inhibition mostly above about 40%, no sharp cut-off; inactive = mostly below about 27%
# HSP90 confirm = confirmation of HSP90 inhibitors; shares compounds with HSP90 inh; 2,300 compounds, 64% hits; inhibition, % at 5.9 µM; rabbit reticulocyte lysate, luciferase refolding luminescence, 3 h; AID 1846; in the data active = inhibition above about 18%;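 note: 0% = vehicle wells and 100% = reference inhibitor wells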
# luciferase ctr = counter-screen for HSP90 inhibitors: inhibitors of firefly luciferase. shares compounds with HSP90 inh. purified native firefly luciferase, luminescence. inhibition, % at 5.9 µM. 2,300 compounds, 48% hits. AID 1847;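 active = inhibition above the mean inhibition of all tested sample wells plus 3 SD, cut at about 10% in these data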;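 note: 0% = DMSO with luciferase and 100% = wells lacking luciferase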
# Numbers without * were called inactive; i = inactive; . = not tested or not shown. Sampled rows, rich in hits. Any-hit rate of the full collection: about 2.8%.
SMILES,HSP90 inh,SENP8 block-1,Platelet DG rel,SENP7 block,SENP6 block,SENP8 block-2,HSP90 confirm,luciferase ctr
O=[N+]([O-])c1ccc(NC2CCCC2)cc1,20.0*,-6.7,-4.3,-0.8,-2.4,29.1,-7.2,-12.3
CC1(C)CC(=O)C2=C(C1)N(c1cccc(Cl)c1)C(=O)NC2(C(F)(F)F)C(F)(F)F,-2.2,-1.8,7.9,-2.0,1.1,-4.6,.,.
COc1cccc(Sc2nc(-c3ccccc3)ncc2S(C)(=O)=O)c1,26.5*,1.0,-1.9,5.2,7.0,5.1,14.7,14.2*
COC(=O)c1sccc1NC(=O)c1ccncc1,2.6,-6.8,1.2,-9.1,-4.8,6.0,.,.
Cc1cc(N2CCC(C)CC2)n2ncc(-c3ccccc3)c2n1,44.7*,-14.7,-12.3,3.9,-7.6,i,58.7*,56.3*
CC1(Oc2ccccc2)CCN(Cc2ccc(-c3ccccn3)cc2)C1 (stereo unspecified),.,.,.,.,.,19.7,.,.
COC(=O)c1cc(S(=O)(=O)NC2CCC(C)CC2)cn1C (stereo unspecified),-3.4,5.4,5.9,3.6,11.1,9.4,.,.
COc1cc(C(=O)OCC(=O)Nc2ccccc2C(=O)NC2CC2)c([N+](=O)[O-])cc1OC,.,2.2,.,2.7,-11.5,4.0,.,.
CC(C)CC(=O)N1CC(=O)Nc2ccc(F)cc2C1c1ccccc1 (stereo unspecified),39.0*,0.9,13.5,6.3,-8.8,16.6,-6.4,-9.8
O=C(NC(NC1CCS(=O)(=O)C1)C(=O)c1cccs1)c1ccccc1 (stereo unspecified),-0.3,-3.4,-24.0,4.2,-33.4,.,.,.
Cc1ccc(/C(O)=C2/C(=O)C(=O)N(Cc3cccnc3)C2c2ccccn2)cc1 (stereo unspecified),1.1,-10.7,-1.7,-5.3,-6.0,18.3,.,.
O=C1c2cccc3c2C2(O)c4c1cccc4C(=O)c1cccc(c12)C3=O,.,.,.,.,.,5.7,.,.
CCN(CC)CCN(C(=O)c1ccc2ncsc2c1)c1nc2cc3c(cc2s1)OCO3,34.4*,-2.1,-7.2,0.3,-1.5,-26.6,34.1*,15.9*
CC(C)(C)c1ccc(OCc2ccc(C(=O)Nc3cccnc3)o2)cc1,26.2*,16.7,-3.6,-9.4,11.2,25.0,22.6*,-5.7
Cc1ccc(NC(=S)/C(=C(\[O-])c2ccc(C)c([N+](=O)[O-])c2)[n+]2ccccc2)cc1C,30.9*,3.8,6.9,-3.4,-7.8,.,16.9*,-15.8
O=C(CSc1nnc(-c2ccccc2)o1)N1CCCCC1,20.9*,-2.0,10.3,2.9,-10.8,8.9,2.3,-19.0
Clc1ccc(OCCN2CCOCC2)cc1,17.7*,9.2,2.1,2.4,14.8,-2.5,-5.3,-5.2
O=C(c1cn(-c2ccccc2)nc1-c1cccnc1)N1CCN(S(=O)(=O)c2cccc(F)c2)CC1,.,-3.6,.,4.2,0.2,0.9,.,.
CCCCCN=Cc1c(C)[nH]n(-c2nc3ccccc3s2)c1=O,26.0*,13.7,1.4,16.4,32.7,16.0,12.3,1.5
COc1ccc(C(=O)Nn2c(SCC(=O)N3CCC(C)CC3)nc3ccccc3c2=O)cc1,73.4*,13.4,10.0,-4.1,9.7,-5.4,71.2*,67.4*
CS(=O)(=O)Nc1ccc(S(=O)(=O)N2CCCCCC2)cc1,-3.5,-8.6,8.1,-4.6,-9.2,7.5,.,.
CC(NS(=O)(=O)c1cccc(C(=O)NCc2ccncc2)c1)c1ccccc1 (stereo unspecified),.,2.2,.,3.3,4.4,15.4,.,.
Brc1cccc(OCCCNC2CCCC2)c1,-2.4,-6.2,-1.0,-4.8,-7.4,2.8,.,.
Cc1ccc(-n2c(Cl)c(Cl)nc(Cl)c2=O)cc1,-4.6,.,.,.,.,-375.3,.,.
Cc1cc(N2CCOCC2)n2ncc(-c3ccc(Cl)cc3)c2n1,35.2*,0.4,.,48.6,-3.5,-454.7,48.3*,55.4*
COc1ccc(-c2cc(C(=O)N3CCN(Cc4ccccc4)CC3)no2)cc1OC,52.3*,5.4,-1.0,4.7,5.2,2.2,-1.1,-12.8
Cc1cc2ccccc2c(=O)n1CC(=O)NCC(=O)N(C)C1CCCCC1,28.0*,-4.4,-6.3,3.5,14.4,-43.4,-6.7,-9.9
COCCn1c(C)cc(C(=O)COC(=O)c2ccc(NC(=O)CC#N)cc2)c1C,18.6*,-2.2,-0.1,4.4,7.9,-44.5,10.2,13.5*
O=C(NC(=O)c1ccccc1)Nc1ccccn1,74.1*,93.6*,81.6*,99.8*,98.8*,2.6,93.0*,85.6*
